The panel holds about 79,000 compounds, 15% with a hit somewhere; the sample as a whole holds those more often. A number with no mark means an inactive call. Activity calls are given as the source filed them. No stated cut-off is given here; in the data, active means growth inhibition above about 70%; inactive means the rest.
experiment: NCI Yeast Anticancer Drug Screen. Data for the rad50 strain (AID 155);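 further: 0% = growth of vehicle-only cultures of the same strain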; settings: S. cerevisiae rad50 strain growth inhibition; at 50.0 µM; active compounds read high
How it was run: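 Vehicle-treated cultures provide the reference for the growth inhibition reported for compound-exposed, repair-deficient yeast.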

Structure (SMILES) | growth inhibition [%]
C[Si](C)(C)c1ccc(-c2ccccc2)cc1 | 20.1
Cc1nc(Nc2ccc(Cl)cc2)c2cnn(-c3ccccc3)c2n1 | 29.1
ClCCOC(c1ccc(Cl)cc1)c1ccc(Cl)cc1 | -1.6
Cc1ccc(OCC(=O)C2CSc3ccc(Cl)cc32)cc1 (configuration not stated) | 67.8
OCc1ccccc1F | -42.4
C/C(CCn1[nH]c(=O)ccc1=O)=N\N=C(N)N | -13.2
S=C(N/N=C1\CSCc2ccccc21)Nc1cc(Cl)ccc1Cl | 11.9
O=c1/c(=C/c2ccco2)sc2nc3ccccc3n12 | 15.8
CO/N=C1\CC(NC(=O)C(F)(F)F)c2ccsc21 (configuration not stated) | 11.6
COc1cc(NCCCCCNC(C)C)c2nccc(C)c2c1 | 42.2
Cc1ccc(N(C)C(=O)Nc2ccccc2)c(C)c1 | 4.1
CC(=O)n1cc(CS)c(=O)[nH]c1=O | -6.2
Cc1cccc(C)c1/[N+]([O-])=C/c1cccc([N+](=O)[O-])c1 | -1.8
COc1nc(C(O)C2OC(C)(C)OCC2O)[nH]c1C#N (configuration not stated) | 6.05
COC(CN(C)C(=S)Nc1cccc2ccccc12)OC | -31.9
N#CC(C#N)c1ccc(C(C#N)C#N)cc1 | -9.15
CCCC1c2c(ccc3ccccc23)Oc2ccc3ccccc3c21 | -36.1
c1ccc2c(c1)ccc1c3ccccc3ncc21 | 62.8
C=CCNC(=S)Nc1c(C)cc(C)cc1C | 7.2
CCn1c2ccc(N(C)C)cc2c2cc(N(C)C)ccc21 | -25.4
CC1(C)OC2(CC1C1(C)C=CC(=O)O1)CC1(O)C(CCC34CC13C(=O)OC4c1ccoc1)O2 (configuration not stated) | 17
COc1ccc(Cl)cc1NC(=O)Oc1cc2ccccc2cc1C(=O)Nc1ccccc1 | -9.4
O=C(O)C(Cc1ccc(OS(=O)(=O)Cc2ccccc2)cc1)NS(=O)(=O)Cc1ccccc1 (configuration not stated) | 29.9
O=C1OC(c2ccccc2Cl)Sc2ccccc21 (configuration not stated) | -3.25

experiment: NCI Yeast Anticancer Drug Screen. Data for the mec2-1 strain (AID 157); settings: S. cerevisiae mec2-1 strain, at 50.0 µM, active compounds read high
How it was run: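 Cells of the genetically defined mec2-1 yeast strain are incubated with test compound. Inhibition of growth is calculated against vehicle-treated controls.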

Structure (SMILES) | growth inhibition
C=CCN(C)C(=O)CCCCCCCC1C(CCCCCCCC)C2(Cl)C(Cl)=C(Cl)C1(Cl)C2(Cl)Cl (configuration not stated) | 4.35%
CC1=CC=NN2C(=O)[C@H](C)C2C1 (some centres not stated) | 0.75%
COC1(OC)N=C(N)C2(C#N)C(C)=C3NCN(C)N=C3C12C#N (configuration not stated) | 3.2%
Cn1c(=O)c2[nH]c(SCCc3ccccc3)nc2n(C)c1=O | 0.05%
CCCCCC[C@H](C/C=C\CCCCCCCC(=O)OCCCC)OC(C)=O | 0.2%
CCOc1ccccc1NCN1C(=O)c2ccccc2C1=O | -35.1%
CC(=O)C(C)(C)CCC(C)(C)C(C)=O | -12.6%
ClC(Cl)(Cl)C1CCC2CCCC21 (configuration not stated) | -24.1%
O=S(=O)(O)c1cc(N=Nc2cc(S(=O)(=O)O)c3ccccc3c2O)ccc1/C=C/c1ccc(N=Nc2cc(S(=O)(=O)O)c3ccccc3c2O)cc1S(=O)(=O)O | 36%
C/C(=N\Nc1ccccc1)c1sc(-c2nc(C)c(/C(C)=N/Nc3ccccc3)s2)nc1C | -3.2%
CC(C)(C)C(=O)Nc1c(Cl)c(C2CC2)nn1-c1ccccc1 | -0.55%
CC1(C)SC(C)(C)C1=O | -7.35%
CC(=O)OCC1OC(n2ccc(=O)[nH]c2=O)CC1N=[N+]=[N-] (configuration not stated) | 8.7%
O=C(Nc1cccc(Cl)c1)c1cc2cc(N=Nc3ccc(Br)cc3)ccc2oc1=O | 33.6%
CC(CN(C)C)CN1c2ccccc2Sc2ccccc21 (configuration not stated) | -2.4%
COC1=C(OC)C(=O)C(Sc2ccc3ccccc3c2)=C(Cl)C1=O | 94.2% (active)
C[Si](C)(C)c1ccc(-c2ccccc2)cc1 | -8.65%
Cc1nc(Nc2ccc(Cl)cc2)c2cnn(-c3ccccc3)c2n1 | -7.2%
ClCCOC(c1ccc(Cl)cc1)c1ccc(Cl)cc1 | 3.5%
Cc1ccc(OCC(=O)C2CSc3ccc(Cl)cc32)cc1 (configuration not stated) | 33%
OCc1ccccc1F | -34%
C/C(CCn1[nH]c(=O)ccc1=O)=N\N=C(N)N | -13.1%
S=C(N/N=C1\CSCc2ccccc21)Nc1cc(Cl)ccc1Cl | -4.45%
